Results as given in PubChem BioAssay AID493220 (National Center for Advancing Translational Sciences (NCATS), 2011).
Records with an inconclusive call do not appear. The source made the active and inactive calls. Calls come from the whole dose curve.

Biological target: Polyunsaturated fatty acid lipoxygenase ALOX15 (Homo sapiens) (UniProt P16050)
Assay: Inhibitors of 12-hLO (12-human lipoxygenase): 15hLO-1 Cuvette-Based Inhibition Counterscreen Assay for 12hLO Followup Compounds
Details: purified 15hLO-1, UV 234 nm product formation
Method: Human lipoxygenase 15hLO-1 is a member of the closely related lipoxygenase family of enzymes which catalyze the site-specific oxidation of arachidonic acid to various hormone precursor molecules and as such is a candidate for drug development in a variety of disease areas, such as cancer and inflammation. The enzyme activity of 15hLO-1 was determined by a direct measurement of product formation by monitoring the absorbance at 234 nm in a 2 mL cuvette. IC50 values of inhibitors were obtained by measuring the enzymatic rate at a variety of concentrations (Carroll et al, Segraves et al). A purified preparation of human 15hLO-1 was supplied by Professor Ted Holman, University of California, Santa Cruz. This assay was run against 12hLO followup compounds with the goal of identifying selective 12hLO inhibitors. Assay Provider: Holman, T.R., University of California, Santa Cruz Screening Center PI: Austin, Christopher P. Screening Center: NIH Chemical Genomics Center
For control experiments, 2 mL of substrate buffer (10 uM arachidonic acid / 25 mM HEPES / 0.01% (v/v) Triton X-100, pH 8.0) was aliquoted in a cuvette with a magnetic stir bar. After equilibrium was ensured, an aliquot of inhibitor solvent was added (DMSO), and equilibrium was once again assured. […] 3; No change in absorbance ensured. […] 5; No change in absorbance ensured. […]

Chain of Polyunsaturated fatty acid lipoxygenase ALOX15 (Homo sapiens) (P16050 whole entry, looked up): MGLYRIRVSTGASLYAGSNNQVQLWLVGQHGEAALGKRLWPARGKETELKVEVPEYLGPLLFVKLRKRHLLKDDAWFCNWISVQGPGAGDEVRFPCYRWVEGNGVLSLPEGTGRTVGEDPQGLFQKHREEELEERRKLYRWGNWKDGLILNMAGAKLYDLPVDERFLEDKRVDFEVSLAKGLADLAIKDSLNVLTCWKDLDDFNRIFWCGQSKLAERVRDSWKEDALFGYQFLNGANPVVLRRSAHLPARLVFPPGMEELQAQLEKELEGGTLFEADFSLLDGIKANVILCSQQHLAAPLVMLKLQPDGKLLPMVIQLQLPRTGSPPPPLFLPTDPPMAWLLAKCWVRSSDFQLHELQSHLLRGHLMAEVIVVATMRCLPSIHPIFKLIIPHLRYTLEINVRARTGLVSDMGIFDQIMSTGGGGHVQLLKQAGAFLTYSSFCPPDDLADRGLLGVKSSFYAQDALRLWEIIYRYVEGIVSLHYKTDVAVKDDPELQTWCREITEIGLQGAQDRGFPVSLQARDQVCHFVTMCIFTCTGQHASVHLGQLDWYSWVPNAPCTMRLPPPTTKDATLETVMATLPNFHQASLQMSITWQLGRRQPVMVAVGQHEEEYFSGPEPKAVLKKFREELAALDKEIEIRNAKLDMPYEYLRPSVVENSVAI

CC(Oc1ccc(Cl)cc1Cl)C(=O)Nc1ccc(S(=O)(=O)Nc2cnc3ccccc3n2)cc1 (stereo unspecified)
Potency: 30.8 µM (active)
